{"source": "PubChem BioAssay (NCI)", "note": "About 83,000 compounds went through this panel and 20% of them were active in at least one assay; those are over-represented in the sample as a whole.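 Interpretation: 100, growth as untreated; towards 0, rising growth inhibition; 0, no net growth; 0 to -100, cell death. Compounds scoring below 10 were considered active.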 A number with no mark means an inactive call. Activity calls are given as the source filed them.", "data": [{"test_system": "MDA-MB-468 breast", "assay": "NCI-60 one-dose screen, 48 h (100 = growth as untreated, 0 = no growth, -100 = all killed)", "conditions": "10 µM unless noted", "values": [{"compound": "CNc1nc(C)c(-c2nc(Nc3cccc(S(N)(=O)=O)c3)ncc2F)s1", "growth": "-38.3% (active)"}, {"compound": "CCC(C)C1NC(=O)c2nc(oc2-c2ccccc2)-c2csc(n2)-c2csc(n2)-c2nc(oc2C)-c2coc(n2)CNC(=O)C(C(C)CC)NC1=O", "note": "(configuration not stated)", "growth": "-76.9% (active)"}, {"compound": "C[N+](C)(C/C=C/c1ccccc1)Cc1ccccc1", "growth": "78.8%"}, {"compound": "COc1ccc(/C=C/C(=O)c2ccc(NC(=O)CSc3nnc(-c4cc(OC)c(OC)c(OC)c4)o3)cc2)cc1", "growth": "-60.5% (active)"}, {"compound": "CC(C)C1=NOC(=O)C1=Cc1cn(-c2ccco2)nc1-c1ccccc1", "growth": "54%"}, {"compound": "COc1cccc(/C=C/C(=O)c2cc3c(N)c(C(=O)Nc4ccccc4)sc3nc2C)c1", "growth": "15.3%"}, {"compound": "Fc1ccc(-c2cc3nc(C(Cl)Cl)nc(-c4ccc(Cl)cc4)n3n2)cc1", "growth": "-76.3% (active)"}, {"compound": "COC(=O)C1CCc2sc3ncnc(Nc4cn[nH]c4C(=O)Nc4ccc(CN5CCN(C)CC5)cc4)c3c21", "note": "(configuration not stated)", "growth": "37.3%"}, {"compound": "Clc1ccc(-c2nc(-c3ccco3)cn3ccnc23)cc1", "growth": "-5.8% (active)"}, {"compound": "CC1=C(NCCN2CCCC2)C(=O)c2c(OCc3ccc(F)c(Cl)c3)cccc2C1=O", "growth": "67.1%"}, {"compound": "COc1cc(NCCN(CC(C)C)CC(C)C)c2ncc(C)cc2c1", "growth": "11.7%"}, {"compound": "CC1(C)OCC2OC3(C(=O)O)OC(C)(C)OC3C2O1", "note": "(configuration not stated)", "growth": "98.5%"}, {"compound": "O=C(/C(=N/O)S(=O)(=O)c1ccccc1)c1cccs1", "growth": "101%"}, {"compound": "CSc1nnc(-c2cc3c([nH]c4ccccc43)c(-c3cccc(O)c3)n2)n1-c1ccc(C)cc1", "growth": "20.4%"}, {"compound": "NS(=O)(=O)c1ccc(NC2=C(Cl)C(=O)c3ccccc3C2=O)cc1", "growth": "-67% (active)"}, {"compound": "COC(=O)c1ccc(C2Nc3ccc(S(=O)(=O)Nc4ccc(C)c(C)c4)cc3C3OCCC23)cc1", "note": "(configuration not stated)", "growth": "54.7%"}, {"compound": "N=c1ccn2c(n1)O[C@@H]1[C@@H](O)[C@H](CO)O[C@@H]12", "growth": "77.1%"}, {"compound": "Oc1ccc(CSc2nnc(-c3cnccn3)n2-c2ccccc2)c2cccnc12", "growth": "5.53% (active)"}, {"compound": "C=C(C)[C@@H]1CC[C@]2(C)CC[C@]3(C)[C@H](CC[C@@H]4[C@@]5(C)CCCNC(C)(C)[C@@H]5CC[C@]43C)[C@@H]12", "growth": "26.2%"}, {"compound": "CC1=CCC(OC(=O)C(C)(C)CC(O)(C(C)O)C(O)C2(C)C=CC(Cc3ccc(C(C)C)cc3)(C(C)C)CC2)(C(C)C)CC1", "note": "(configuration not stated)", "growth": "83.1%"}, {"compound": "COCCNC(C(=O)c1ccccc1)c1ccccc1", "note": "(configuration not stated)", "growth": "90.8%"}, {"compound": "O=C(CSc1nc(-c2ccc(Cl)cc2)cn1-c1ccc(Cl)cc1)c1ccc(Br)cc1", "growth": "81.3%"}, {"compound": "O=C1c2cccc3cccc(c23)C(=O)N1N1C(=O)c2cccc3c(N4CCOCC4)ccc(c23)C1=O", "growth": "99.9%"}, {"compound": "O=C(/C=C/C=C/c1c(C2CC2)nc2ccccc2c1-c1ccc(F)cc1)c1cccs1", "growth": "4.94% (active)"}, {"compound": "COc1cc2c(cc1OC)-c1ccc3cc4c(cc3c1N(CCCn1ccnc1)C2)OCO4", "growth": "-63.7% (active)"}, {"compound": "Cc1ccc(NC(=O)N[C@@H](Cc2cc(F)cc(F)c2)C(=O)N[C@@H]2C(=O)N3CCC[C@H]3C(=O)N3CCCC[C@H]3C(=O)N[C@@H](C)C(=O)N3C[C@H](C)C[C@H]3C(=O)O[C@H]2C)cc1", "growth": "5.99% (active)"}, {"compound": "COc1ccc2c(c1)/C(=C1\\S/C(=N/c3nnc(C)s3)NC1=O)C(=O)N2Cc1ccc(Cl)cc1", "growth": "50.9%"}]}]}
